The test system of one test is PPARg:RXRa 30nM:10nM, anti-RXR (NR concentration 30 nM, RXRa partner concentration 10 nM). The test can be described thus: PBM binding z-score (relative to random genomic background probes); higher = stronger binding; sequences stand for … in GC…GCGATTGACAGCGTAGAATGAAGG
Summed up: (§1)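 Custom Agilent 4×180K protein-binding microarrays carried double-stranded probes. Their 34-nt variable regions held direct-repeat seeds, single-nucleotide variants, half-site ablations and random human genomic background sequences. Arrays were incubated 1 h with ligand-free nuclear receptor dimers in PBS pH 7.4, 2% milk, 0.02% Triton X-100, 1 mM DTT, 0.2 mg/mL BSA and 0.4 mg/ml salmon testes DNA. Antibodies against each partner (one per run) detected binding, and scanned fluorescence was regression-normalized. Binding z-scores use random background probes as reference.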
As to ATATGTAGGTTAGCTGTGGTCATTCAGACTAGGC, the PBM binding z-score amounted to 0.838.
The same measure, in the same setting: in the case of TCTCGGAGGACACGAAAGGTCAGCGCTCGACATC it was 2.59.
Same read-out and setting: in the case of TCCTGTAGATCAAAGGTTAAGAAAGCCGAAGCCT it was 8.09; in that of TCTAGTTGGTCGAAGGTCACACACTCGAAATGCG, 6.89.
Same read-out and setting: under TCATATAGGTAAAGGTGAAAGTCGAACGATATGA stands 4.42.
TAGCCTAGGTCATTCATGGGCCAGTATAGAAAGC came in with a PBM binding z-score of 0.373.
The sequence AGAATGAGCTTATACGTAGATCAGGGAAGAAAGT displayed a PBM binding z-score of -0.0699.
Sequence GCGACTGGGGCAAAGCAGGTTACCATAAGGTTGG yielded a PBM binding z-score of -0.898.
On the same count and under the same terms, in the case of ACTAGTTTGTCAGCTGAGGTCACACACAATTCGG it was 0.672; in that of ATACCAAGGTGTTCGTGAGGTCGTTGATACTAAC, -0.0462; in that of CCAGACAGGTGAAAGGTAAGTCAGTCTGGTACGC, 3.
On the same count and under the same terms, in the case of AGAATGAGGTTATACGTATATCAGGGAAGAAAGT it was 1.04.
On the same count and under the same terms, under GCTATTAGTTGAAAGGGCTACCGAATGATTCTCG stands 0.317; under CCTACTGGGCCAAAGGTCATTGTTTCCAATGCTC, 10.6; under GCTAGCAGGCCATTTGGGTCTCTCAATGACGGGC, -1.01.
Consider TCGAGTAGGTTAGTTGGGGCATTCAGCCAACATA, for which the PBM binding z-score was found to be 0.877.
The same measure, in the same setting: under AATACAGGGCCACTAGGCCAGAGTAGGTACGAAT stands 0.0485.
Still for that read-out and setting: in the case of ATACGTAGGTTAGCTGGGGTCATTCAGACTAGGC it was 0.452; in that of GCTAGTTGGCCAGTAAAAGGTCACACACCGGTCG, 1.25; in that of TGTCAAAGTTCAGAGGTAACGTAAGTATCCACAC, 3.46.
Same read-out and setting: in the case of ATCTCTAGGTCAGACTCAGTTCAGTGAAGAACGC it was 0.87; in that of TCACATAGGTAAAAGGTGAAAGTCGGTGTGGTAA, 5.78; in that of TCTTGTAGATGAATAGAGGTTAAGAAAGTGCGCT, 3.31.
With AGAATTAGGTTACCAAAGATCAGGGAAACGCTTG, the PBM binding z-score was found to be 1.37.
The same measure, in the same setting: in the case of ATCTCTAAGTAAAGTTCAGTGAAAGATCGATAGA it was 1.3.
Sequence AATAGAGGGTCACTAGGCCAGAGTAGGTACGAAT returned a PBM binding z-score of 2.33.
Still for that read-out and setting: in the case of AGAACGAGGGCACGCTGATTTGATAGCAGAGTAG it was 0.45; in that of GGAACGAGGGCAAGTTGATGGCAGAGTTTGATGG, -0.146.
The same measure, in the same setting: under CCTAGTTGGTCAATGTCACACACGCTATAGGTAC stands 0.448.
Still for that read-out and setting: in the case of TCATTTAGGTAATACAGGTGAAAGTCGGCATCTA it was 4.52; in that of CCTTACGGGTTACTGACAGGTTATAGCATTTGGA, 0.114.
Regarding ACTATTCGTTGACTTAGGGCAACCGATACGACGC, the PBM binding z-score was determined as 0.272.
ACCTCTAGGTAAGACTCAGTTCAGTGAAGAACGC yielded a PBM binding z-score of -0.00405.
Consider CGTCCAAGGTCAATGCTAGGTCAGTGAAAGCATT, for which the PBM binding z-score stood at 1.16.
The same measure, in the same setting: in the case of ACTATTAGTTGAGACGAGGGCAACCGCTAGGTTG it was -0.122.
Still for that read-out and setting: in the case of TCTTGTAGATCAAAAGAGGTTAAGAAAGTGCGCT it was 2.62.
As for CGAACGAGGGCATGAGTTGAGAGCAAATGCCGAT, the PBM binding z-score stood at 0.0136.
The same measure, in the same setting: in the case of GCTATTAGTTGAAAGGGCAACCAAATGATTCTCG it was 2.34.
Take CAAACTAGGTCAAAGGTCAAAGGCGAGCCAACCA: the PBM binding z-score was 14.7.
Same read-out and setting: under GCTTGTAGATCAACGTTAAGAAAGACTAAGCTAA stands -0.364.

The test system of the next test is PPARg:RXRa 90nM:30nM, anti-RXR (NR concentration 90 nM, RXRa partner concentration 30 nM). The description is as above. In short, it runs like this: as §1
With ATATGTAGGTTAGCTGTGGTCATTCAGACTAGGC, the PBM binding z-score was found to be 1.89.
On the same count and under the same terms, under TCTCGGAGGACACGAAAGGTCAGCGCTCGACATC stands 2.86.
Still for that read-out and setting: in the case of TCCTGTAGATCAAAGGTTAAGAAAGCCGAAGCCT it was 8.13; in that of TCTAGTTGGTCGAAGGTCACACACTCGAAATGCG, 7.98; in that of TCATATAGGTAAAGGTGAAAGTCGAACGATATGA, 4.75.
The same measure, in the same setting: under TAGCCTAGGTCATTCATGGGCCAGTATAGAAAGC stands 1.1; under AGAATGAGCTTATACGTAGATCAGGGAAGAAAGT, -0.597; under GCGACTGGGGCAAAGCAGGTTACCATAAGGTTGG, 0.47.
In turn, ACTAGTTTGTCAGCTGAGGTCACACACAATTCGG displayed a PBM binding z-score of 1.86.
Still for that read-out and setting: under ATACCAAGGTGTTCGTGAGGTCGTTGATACTAAC stands 0.253; under CCAGACAGGTGAAAGGTAAGTCAGTCTGGTACGC, 4.82; under AGAATGAGGTTATACGTATATCAGGGAAGAAAGT, 1.85.
Turning to GCTATTAGTTGAAAGGGCTACCGAATGATTCTCG, the PBM binding z-score worked out at 1.21.
The same measure, in the same setting: under CCTACTGGGCCAAAGGTCATTGTTTCCAATGCTC stands 11.3.
The same measure, in the same setting: in the case of GCTAGCAGGCCATTTGGGTCTCTCAATGACGGGC it was -0.9.
Same read-out and setting: under TCGAGTAGGTTAGTTGGGGCATTCAGCCAACATA stands 0.623.
Consider AATACAGGGCCACTAGGCCAGAGTAGGTACGAAT, for which the PBM binding z-score came out at 0.00605.
On the same count and under the same terms, in the case of ATACGTAGGTTAGCTGGGGTCATTCAGACTAGGC it was 1.55; in that of GCTAGTTGGCCAGTAAAAGGTCACACACCGGTCG, 2.46.
On the same count and under the same terms, under TGTCAAAGTTCAGAGGTAACGTAAGTATCCACAC stands 6.02; under ATCTCTAGGTCAGACTCAGTTCAGTGAAGAACGC, 2.1.
Still for that read-out and setting: under TCACATAGGTAAAAGGTGAAAGTCGGTGTGGTAA stands 7.03.
Turning to TCTTGTAGATGAATAGAGGTTAAGAAAGTGCGCT, the PBM binding z-score is 2.67.
Still for that read-out and setting: in the case of AGAATTAGGTTACCAAAGATCAGGGAAACGCTTG it was 2.53; in that of ATCTCTAAGTAAAGTTCAGTGAAAGATCGATAGA, 2.75; in that of AATAGAGGGTCACTAGGCCAGAGTAGGTACGAAT, 4.4.
AGAACGAGGGCACGCTGATTTGATAGCAGAGTAG gave a PBM binding z-score of 1.1.
Take GGAACGAGGGCAAGTTGATGGCAGAGTTTGATGG: the PBM binding z-score was determined as 0.602.
Same read-out and setting: under CCTAGTTGGTCAATGTCACACACGCTATAGGTAC stands 0.257; under TCATTTAGGTAATACAGGTGAAAGTCGGCATCTA, 3.72; under CCTTACGGGTTACTGACAGGTTATAGCATTTGGA, 0.535.
Same read-out and setting: in the case of ACTATTCGTTGACTTAGGGCAACCGATACGACGC it was 0.212; in that of ACCTCTAGGTAAGACTCAGTTCAGTGAAGAACGC, -0.257.
On the same count and under the same terms, in the case of CGTCCAAGGTCAATGCTAGGTCAGTGAAAGCATT it was 3.17.
Take ACTATTAGTTGAGACGAGGGCAACCGCTAGGTTG: the PBM binding z-score is 0.0431.
In turn, TCTTGTAGATCAAAAGAGGTTAAGAAAGTGCGCT came in with a PBM binding z-score of 2.16.
Same read-out and setting: under CGAACGAGGGCATGAGTTGAGAGCAAATGCCGAT stands 0.958; under GCTATTAGTTGAAAGGGCAACCAAATGATTCTCG, 4.39; under CAAACTAGGTCAAAGGTCAAAGGCGAGCCAACCA, 13.9.
Same read-out and setting: in the case of GCTTGTAGATCAACGTTAAGAAAGACTAAGCTAA it was -0.214.
